PubChem BioAssay (EPA / NIEHS)
Results filed as inconclusive are left out. Activity calls are given as the source filed them. The calls were made as follows: active = hit-call score of the fitted dose curve at least 0.9, where 1 is the maximum; inconclusive = response in the unintended direction; inactive = score below 0.9.

Target: Androgen receptor (Homo sapiens) (UniProt P10275)
Test: ATG_AR_TRANS: Attagene TRANS-FACTORIAL HepG2 Assay for human Androgen Receptor (AR) (AID 2282973)
Conditions: HepG2 Attagene TRANS-FACTORIAL AR reporter transcription
Method in brief: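 Steps: transfect HepG2 with multiple GAL4-UAS reporter transcription units (TRANS format, exogenous NR-Gal4 protein); dose 24 h; isolate RNA, reverse-transcribe, PCR-amplify, FAM-label, HpaI-digest; resolve by capillary electrophoresis. Positive direction vs DMSO.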

Sequence of Androgen receptor (Homo sapiens) (P10275 whole entry, looked up): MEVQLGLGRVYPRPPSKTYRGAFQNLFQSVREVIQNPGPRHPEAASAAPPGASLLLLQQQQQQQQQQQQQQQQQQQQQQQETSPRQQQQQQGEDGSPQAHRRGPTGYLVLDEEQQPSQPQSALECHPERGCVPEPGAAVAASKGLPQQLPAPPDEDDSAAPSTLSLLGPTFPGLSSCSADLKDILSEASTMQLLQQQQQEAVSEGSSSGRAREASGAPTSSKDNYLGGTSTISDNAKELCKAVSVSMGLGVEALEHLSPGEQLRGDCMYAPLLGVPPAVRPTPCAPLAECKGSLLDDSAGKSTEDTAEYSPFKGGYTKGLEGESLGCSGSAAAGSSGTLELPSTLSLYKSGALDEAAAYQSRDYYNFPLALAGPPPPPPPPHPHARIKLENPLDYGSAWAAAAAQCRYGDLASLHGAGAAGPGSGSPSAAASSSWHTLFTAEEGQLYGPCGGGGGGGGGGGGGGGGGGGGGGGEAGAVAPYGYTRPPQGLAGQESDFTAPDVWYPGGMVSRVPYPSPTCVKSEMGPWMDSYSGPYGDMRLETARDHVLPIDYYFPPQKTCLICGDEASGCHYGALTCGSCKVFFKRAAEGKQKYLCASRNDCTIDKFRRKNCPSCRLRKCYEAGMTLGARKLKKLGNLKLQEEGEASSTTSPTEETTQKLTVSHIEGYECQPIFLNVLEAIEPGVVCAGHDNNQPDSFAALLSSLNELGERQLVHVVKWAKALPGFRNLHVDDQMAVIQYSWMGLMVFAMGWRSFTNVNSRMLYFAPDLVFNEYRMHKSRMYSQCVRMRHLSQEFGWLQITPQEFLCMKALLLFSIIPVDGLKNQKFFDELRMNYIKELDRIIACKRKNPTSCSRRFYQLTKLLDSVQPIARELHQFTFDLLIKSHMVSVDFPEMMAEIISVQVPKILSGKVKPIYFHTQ

outcome, inactive:
OCc1c[nH]c2ccccc12
O=C[C@@H](O)[C@H](O)[C@H](O)CO
CC1(C)COCN1
NC(=O)C(F)(F)C(F)(F)C(F)(F)F
COc1cc(C=O)ccc1O
COc1cc(CCC(C)=O)ccc1O
FC(F)(F)C(F)(F)C(F)(F)CC1CO1 (stereo not given)
NCC(F)(F)C(F)(F)C(F)(F)C(F)(F)C(F)(F)C(F)(F)C(F)(F)C(F)(F)F
O=C1OCc2ccccc21
CCN(CC)c1ccc(C=O)cc1
Nc1cc(Cl)c(-c2cc(Cl)c(N)cc2Cl)cc1Cl
O=C1Cc2ccccc2N1c1c(Cl)cccc1Cl
N#CCCOCCC#N
C[C@H]1O[C@@H](O[C@H]2[C@@H](O)C[C@H](O[C@H]3[C@@H](O)C[C@H](O[C@H]4CC[C@@]5(C)[C@H](CC[C@@H]6[C@@H]5C[C@@H](O)[C@]5(C)[C@@H](C7=CC(=O)OC7)CC[C@]65O)C4)O[C@@H]3C)O[C@@H]2C)C[C@H](O)[C@@H]1O
Cc1cc(=O)[nH]c(C(C)C)n1
O=C(O)c1cc(Cl)cc([N+](=O)[O-])c1Cl
COc1cc(/C=C/C(=O)CC(=O)/C=C/c2ccc(O)c(OC)c2)ccc1O
C=CC(=O)OCCOC(=O)C=C
CCCCCCCCCCC
NNC(=O)OCc1ccccc1
COc1ccc(C)cc1N
CC(C)[C@@H]1CC[C@@H](C)C[C@H]1O
O=C(OC(=O)C(F)(F)C(F)(F)F)C(F)(F)C(F)(F)F
O=C(C=C(O)C(F)(F)F)C(F)(F)F
CCCCCCCCCC[N+](C)(C)[O-]
COC(=O)Cc1cccc2ccccc12
O=C1C=CC(=O)N1c1ccccc1
O=C(O)CCCCCCCCCC(=O)O
CC(=O)OC1CCCCC1C(C)(C)C (stereo not given)
Brc1cc(Br)c(Oc2c(Br)cc(Br)c(Br)c2Br)cc1Br
COc1ccc(O)cc1
CC(=O)CC(=O)Nc1ccc(C)cc1C
CC(C)(C)c1cc(CCC(=O)NCCCCCCNC(=O)CCc2cc(C(C)(C)C)c(O)c(C(C)(C)C)c2)cc(C(C)(C)C)c1O
O=[N+]([O-])c1cc(C(F)(F)F)ccc1Cl
FC(F)(F)C(F)(F)C(F)(F)CI
CC(C)c1ccc2cc(C(C)C)ccc2c1
CC1(C)C2=CCCC(C)(C)[C@]23CC[C@H]1C3
CCCC/C=C/C=C\C=O
CCN=c1cc2oc3cc(NCC)c(C)cc3c(-c3ccccc3C(=O)OCC)c-2cc1C

AC50, active:
CCCCCCCCCCCCCCCCCC[N+](C)(C)C 14.5 µM
